Screens deposited in PubChem BioAssay by several laboratories.
ABCB6 inh 2 = human ABCB6 transporter inhibition; Q9NP58; K562-ABCB6 porphyrin accumulation, flow cytometry, 1 h; hits give low values; fluorescence ratio to DMSO, % at 10 µM; actives 0.19% (n = 360,000); AID 602162;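 active = fluorescence ratio to DMSO below 75%, the collection mean minus 3 SD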;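 also: signal is porphyrin accumulated inside mitochondria; 100% equals median channel fluorescence of DMSO control wells; lower ratio means ABCB6 inhibition with less porphyrin fluorescence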
TLR9-MyD88 block = inhibitors of human TLR9-MyD88 binding. CHO BLA complementation TLR9-MyD88, CCF4 FRET ratio. inhibition, % at 4.98 µM. actives 0.21% (n = 340,000). AID 504734;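 active = inhibition above the mean over all tested compounds plus 3 SD, cut at about 21% in these data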;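 also: 0% = DMSO only wells and 100% = clavulanate BLA inhibitor control wells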
Myeloid diff 2 = myeloid differentiation induction. ER-HoxA9 myeloid progenitors, lysozyme-GFP differentiation, flow cytometry. calls only at 10 µM. actives 1% (n = 360,000). AID 624256;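 active = normalized GFP-positive differentiation at or above the plate's own cutoff, the solvent-only control mean plus 3 SD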;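 also: cells exposed to compound for four days before flow analysis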
TLR4-MyD88 BLA = blocks binding of human TLR4 to MyD88 | O00206+Q99836 | AID 861 | inhibition, % at 8.4 µM | HeLa CL3-4 TLR4/MyD88 BLA complementation, FRET ratio | actives 0.18% (n = 200,000); in the data active = inhibition above about 25%;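 also: 0% = vehicle and 100% = reference inhibitor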
NOD2-RIPK2 inh = NOD2-RIPK2 protein interaction inhibition. O43353. actives 0.38% (n = 360,000). AID 624267. CHO BLA complementation NOD2-RIPK2, CCF4 ratio. inhibition, % at 4.98 µM; in the data active = inhibition above about 21%;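 also: 0% = vehicle only and 100% = reference blocker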
Target sequence (O43353 whole entry, looked up): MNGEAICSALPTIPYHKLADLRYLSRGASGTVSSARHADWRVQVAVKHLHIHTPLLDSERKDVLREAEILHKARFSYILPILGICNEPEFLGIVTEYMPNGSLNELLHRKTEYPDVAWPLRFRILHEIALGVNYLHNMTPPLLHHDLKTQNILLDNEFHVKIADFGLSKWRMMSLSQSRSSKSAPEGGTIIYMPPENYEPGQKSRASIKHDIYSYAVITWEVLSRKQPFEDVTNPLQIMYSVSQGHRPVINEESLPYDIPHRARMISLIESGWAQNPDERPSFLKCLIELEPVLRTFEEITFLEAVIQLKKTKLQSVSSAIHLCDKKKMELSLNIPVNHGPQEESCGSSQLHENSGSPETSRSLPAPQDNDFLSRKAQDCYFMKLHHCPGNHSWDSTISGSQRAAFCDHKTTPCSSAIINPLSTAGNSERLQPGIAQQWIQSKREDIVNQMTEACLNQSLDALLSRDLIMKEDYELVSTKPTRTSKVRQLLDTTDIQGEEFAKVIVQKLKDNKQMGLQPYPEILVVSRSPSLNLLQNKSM
Starred values were filed as active, the others as inactive; i = inactive; ? = inconclusive; / = no result given; + = active, no number; ! = not active in a repeat. Hits are enriched below; roughly 1.7% of the tested compounds scored in any of these assays.

SMILES | ABCB6 inh 2 | TLR9-MyD88 block | Myeloid diff 2 | TLR4-MyD88 BLA | NOD2-RIPK2 inh
O=C(Cc1ccccc1)NN1C(=O)/C(=C/c2ccc(C(=O)O)cc2)SC1=S | 102 | -4 | i | / | -5
O=C(NCc1ccccc1Cl)c1ccc2nc([C@@H]3O[C@H](CO)[C@@H](O)[C@H]3O)[nH]c2c1 | 109 | / | i | / | 3
Cc1ccc(CN2CCN(CC3CC4C=CC3C4)CC2)cc1 (centres undefined) | 94 | -2 | i | 7 | -1
CS(=O)(=O)Nc1ccc(C(=O)Nc2ccc3ccccc3c2)cc1 | 103 | -15 | ? | / | -5
Cc1ccc(Nc2cc(C)nn2-c2nc(C)cc(=O)[nH]2)cc1 | 95 | 41* | ? | 16 | 53*
COc1ccc2c(c1)CCC(=O)[C@H](O)C[C@H](c1ccccc1)OC2=O | 95 | / | i | / | -9
Cc1ccc(-c2cc(=O)c3cc(F)ccc3[nH]2)cc1 | 98 | -4 | i | 1 | 1
CCc1nc2ccc(C(=O)Nc3cccc(NS(C)(=O)=O)c3)cn2c1N(C=O)CCC(C)C | i | / | + | / | -3
COc1cccc(-n2nc(C#N)c(Cl)cc2=O)c1 | 106 | 17 | / | 6 | 70*
O=S(=O)(Nc1nc2ccccc2s1)c1ccc(Br)s1 | 92 | -4 | + | 3 | -3
N#Cc1c(-c2ccccc2)c(C#N)c2nc3ccccc3n2c1N | 98 | -3 | + | -22 | -2
CC1(c2nnnn2-c2ccc3c(c2)OCCO3)CCC(=O)N1C1CC1 (centres undefined) | 96 | / | i | / | -9
CCCCN1Cc2ccccc2Oc2cc(Br)ccc2S1(=O)=O | 97 | -3 | + | / | -1
CCn1cc(/C=C/c2cc[n+](C)cc2)c2ccccc21 | i | 8 | ? | / | 0
COc1cc2c(cc1OC)C(C)N(CCN1C(=O)c3ccccc3C1=O)CC2 (centres undefined) | 400 | -2 | + | / | -16
Cc1ccc(C(=O)NCC(=O)OCC(=O)c2ccc3c(c2)NC(=O)CO3)cc1 | 99 | -6 | i | 8 | 1
Cc1ccc(C)c(NC(=O)C2(C)CCN2C(C)C)c1 (centres undefined) | 101 | / | i | / | -9
O=C(c1cccc(S(=O)(=O)NCc2ccccc2)c1)N1CCN(c2ccccc2)CC1 | 98 | 9 | + | / | -2
CCCCn1c(-c2nonc2NC(=O)c2ccccc2Cl)nc2ccccc21 | 94 | -3 | + | / | 3
O=C(Cn1ccc2ccccc2c1=O)NCC(=O)N1CCN(c2ccc(F)cc2)CC1 | 159 | -1 | i | / | -3
Cc1ccccc1/C=N/Nc1ccnc2cc(Cl)ccc12 | 94 | 7 | i | 8 | -7
CCN(CC)C(=O)c1cccc(-c2csc(C(O)c3ccco3)n2)c1 (centres undefined) | 98 | / | + | / | 3
Nc1nc(N)c(Cc2ccc(Cl)cc2Cl)c(N)n1 | 104 | -3 | + | 13 | 0
Cc1ccc(C)c(S(=O)(=O)NCc2ccc(C(=O)N3CCC(Cc4ccccc4)CC3)cc2)c1 | 94 | 0 | + | 9 | 1
O=C(c1ccco1)N1CCN(C(=S)Nc2ccccc2C(F)(F)F)CC1 | 103 | 1 | i | / | -11
SMILES | ABCB6 inh 2 | TLR9-MyD88 block | Myeloid diff 2 | TLR4-MyD88 BLA | NOD2-RIPK2 inh
COc1cc([N+](=O)[O-])ccc1NC(=O)NNC(=O)c1sccc1C | 99 | -2 | i | / | -5
COc1cc(N2CCCC2)c(OC)cc1/C=C1/NC(=S)NC1=O | 482 | 4 | + | 13 | 1
O=C(O)CNC(=O)c1ccc(Oc2c(F)c(F)c(Oc3ccc(C(=O)NCC(=O)O)cc3)c(F)c2F)cc1 | 100 | -14 | + | / | -1
COc1ccc2[nH]c(C)c(CCN(Cc3cccs3)C(=S)Nc3cccc(F)c3)c2c1 | 119 | 9 | + | -5 | 7
CCOC(=O)C1=C(O)c2ccccc2C(=O)/C1=C\c1ccc(CC)cc1 | 905 | -7 | + | 8 | 2
Cc1ccc2sc(NNC(=O)c3cc(-c4cccs4)nc4ccccc34)nc2c1C | / | / | / | -3 | /
CCCCCCSc1cc(-c2nc3cc(C)ccn3c2NCCCC)ccc1OC | 106 | -6 | +! | / | -6
Clc1ccccc1Sc1ccc(-c2ccccn2)s1 | 93 | / | i | / | -20
